High-throughput results deposited in PubChem BioAssay by Columbia University Molecular Screening Center.
Only some compounds are listed: those with a hit (about 1.2% of all), similar ones and a draw of the others.
cytoskel mod = modifiers of cytoskeleton assembly; HUVEC TNFa F-actin phalloidin imaging, high content; 91,000 compounds, 0.18% hits; inhibition, % at 2 µM; AID 836;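 active means inhibition above the batch mean plus 3 SD and confirmed as a hit by visual image inspection, cut at about 30% in these data, passing the limit was not always enough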
E-sel TNF inh = TNF alpha driven E-selectin expression inhibition; 120,000 compounds, 0.71% hits; HUVEC TNFa-induced E-selectin immunofluorescence, high content; AID 1246; inhibition, % at 2 µM;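 active means inhibition above the batch mean plus 3 SD, and confirmed as a hit on visual image review, cut at about 43% in these data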
VCAM1 TNFa inh = reduces TNF alpha induced VCAM1 expression in HUVEC | HUVEC TNFa-induced VCAM-1 immunofluorescence, high-content imaging | inhibition, % at 2 µM | 95,000 compounds, 0.48% hits | AID 802;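 active means inhibition above the batch mean plus 3 SD, with images confirmed as a hit by eye, cut at about 37% in these data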
TNFa cytotox = toxic to HUVEC cells under TNF alpha stimulation; cell count reduction, % at 2 µM; HUVEC TNFalpha-stimulated, Hoechst cell count, imaging; 93,000 compounds, 0.17% hits;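 active means cell count reduction exceeding the screen mean by over 5 SD, scaled to untreated wells per plate, cut at about 78% in these data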;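 further: cells counted after 24 h of TNF alpha exposure following the 1 h pretreatment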
Numbers stand for hits; . = inactive; ? = inconclusive; / = not tested or not shown.

SMILES | cytoskel mod | E-sel TNF inh | VCAM1 TNFa inh | TNFa cytotox
Cc1cc(N2CCOCC2)nc(N)n1 | / | . | / | /
FC(F)Oc1ccc(NC(=S)N2CCc3ccccc32)cc1 | / | . | / | /
COc1cc(CNCc2cccs2)ccc1OCc1ccccc1 | . | . | . | .
Cc1nc2ccccc2n1CCCOc1ccccc1 | . | . | 62 | 88
C/C(=N/NC(N)=S)c1ccc(Br)s1 | / | . | / | /
Oc1ccc(Nc2nc(-c3ccc4ccccc4c3)cs2)cc1 | . | . | 75 | .
Cc1cccc(C(=O)NNC(=O)Nc2ccccc2)c1 | / | 65 | / | /
CC12CCC3(CO)COC(c4ccccc4O1)C2C3 (stereo unspecified) | / | 55 | / | /
Cc1ccc(NC(=O)Cn2nnc(-c3ccccc3NC(=O)c3cccs3)n2)cc1 | . | . | 60 | .
CC(/C=N/NC(=O)c1cc(-c2ccncc2)nc2ccccc12)=C\c1ccco1 | . | . | 87 | .
Cn1cc(CNC(=O)/C=C/c2ccc(Cl)cc2)cn1 | / | . | / | /
CCOC(=O)c1ccc(CNC(=O)CCC(=O)O)cc1 | 34 | . | . | .
Cc1ccc(C(=O)CSc2nsc(C)c2C#N)cc1 | 74 | . | . | .
O=c1c(-c2ccc(Br)cc2)coc2c(CN3CCOCC3)c(O)ccc12 | . | . | 62 | .
O=C1CC(c2ccccc2)SC(N(c2ccccc2)c2ccccc2)=N1 (stereo unspecified) | / | 62 | / | /
CCOC(=O)CCCn1nc(C)n2c(cc3sccc32)c1=O | . | . | . | .
O=C(Nc1nc(-c2cccc3ccccc23)cs1)c1cnccn1 | / | . | / | /
Cc1c(Cc2ccccc2)sc(NC(=O)/C=C/c2cccc3ccccc23)c1C(N)=O | / | . | / | /
CC(C)OCCCNC(=O)C1CCC(CNS(=O)(=O)c2ccccc2)CC1 (stereo unspecified) | / | . | / | /
CC(C)CCNC(=O)CCSCCC(=O)NCCC(C)C | / | . | / | /
CC1CN(Cc2ccccc2)C(C)CC1O (stereo unspecified) | / | . | / | /
CN1CCN(c2ncnc3c2sc2nc(N4CCOCC4)c4c(c23)CCC4)CC1 | . | . | . | .
COc1ccc(CNC(=O)C(CCSC)NS(=O)(=O)c2ccccc2F)cc1 (stereo unspecified) | / | 79 | / | /
Cc1cccc(NC(=S)NC23CN4CN(CN(C4)C2)C3)c1C | / | . | / | /
O=c1cc(-c2ccccc2)c2ccccc2[nH]1 | . | 65 | . | .
SMILES | cytoskel mod | E-sel TNF inh | VCAM1 TNFa inh | TNFa cytotox
CN(CCC#N)C(=O)COC(=O)c1ccccc1C(=O)c1ccc(Cl)c([N+](=O)[O-])c1 | / | 100 | / | /
Cc1ccc2nc(-c3ccc(NC(=O)CCN4C(=O)c5ccccc5C4=O)cc3)sc2c1 | / | 65 | / | /
O=C(O)c1cccc(S(=O)(=O)Nc2ccccc2Cl)c1 | . | . | 95 | .
CCN1C(=O)c2cccc3c(S(=O)(=O)NCc4ccccn4)ccc1c23 | 31 | . | . | .
Cc1cc(NC(=O)C2C3C=CC(C3)C2C(=O)O)no1 (stereo unspecified) | ? | . | ? | 100
COCCNC(=O)c1cc2nc3c(c(C(F)(F)F)n2n1)CCc1ccccc1-3 | / | . | / | /
COc1ccc(-c2cc(=O)[nH]c(NCc3ccccc3)n2)cc1 | . | . | 100 | 99
O=C(COC(=O)c1ccccc1C(=O)c1ccc(Cl)c([N+](=O)[O-])c1)NC1CCCCCC1 | . | . | 87 | .
Cc1ccccc1NC(=O)c1ccc(CSc2ncccn2)cc1 | . | 61 | . | .
Cc1ccc(NC(=O)c2ccc(OC(=O)CCN3C(=O)c4ccccc4C3=O)cc2)cc1 | . | 44 | . | .
CCOc1cc(/C=C2/C(=O)N(c3ccccc3)N=C2C)ccc1OC(=O)c1ccco1 | . | . | 44 | .
O=C(/C=C/c1ccccc1)NC(=S)Nc1ccccc1C(=O)NC1CCCCC1 | / | . | . | .
O=c1cnnc(NCc2ccccc2)[nH]1 | . | . | . | .
O=C(CN(C(=O)CCC(=O)Nc1ccccn1)c1ccc2c(c1)OCO2)NCc1ccco1 | . | 70 | . | .
COC(=O)c1ccc(NC(=S)NC2CCc3ccccc32)cc1 (stereo unspecified) | / | . | / | /
O=C(N/N=C/C(Br)=C/c1ccccc1)c1n[nH]c2c1CCC2 | . | / | 91 | .
Nc1ccc2c(c1)N1CCN=C1S2 | . | 73 | . | .
CC(C)Sc1nc2c(c(=O)n1-c1ccc(F)cc1)SCC2 | . | . | 94 | .
O=c1c(N=Nc2ccc(O)cc2)c(-c2ccccc2)[nH]n1-c1ccc([N+](=O)[O-])cc1 | / | . | / | /
C=CCc1c(NCCO)nc(C)[nH]c1=O | / | . | / | /
Cc1ccc(NC(=O)c2ccc(CSc3ccccn3)cc2)cc1 | . | . | . | .
Cn1ccnc1SCC(=O)Nc1nc2c(F)c(F)c(F)cc2s1 | / | . | / | /
N/C(Cc1cccs1)=N\OC(=O)COc1ccc(Br)cc1Cl | 37 | . | 70 | .
CCCOc1ccc([N+](=O)[O-])cc1C1NC(=S)NC(c2ccccc2)=C1C(=O)OCC (stereo unspecified) | . | 70 | . | .
Cc1cc(N2CCOCC2)c2c(N)c(C)cc(C)c2n1 | / | . | 100 | /
SMILES | cytoskel mod | E-sel TNF inh | VCAM1 TNFa inh | TNFa cytotox
Nc1cc(=O)[nH]c(SCC(=O)Nc2cccc(Cl)c2Cl)n1 | / | . | / | /
COc1cc(NC(=O)CN2C(=O)NC(C)(CC(C)C)C2=O)cc(OC)c1 (stereo unspecified) | . | . | 93 | .
O=c1[nH]c2ccccc2n1Cc1ccccc1 | . | . | . | .
Cc1cc(=O)oc2cc(OCC(=O)OCC(=O)NCc3ccc4c(c3)OCO4)ccc12 | . | 71 | . | .
NC(=O)c1ccccc1NC(=O)Nc1ccc(F)c(Cl)c1 | / | . | / | /
Cc1cc(C)c2c(n1)sc1c(N3CCOCC3)ncnc12 | . | . | 61 | .
COc1ccc(NC(=O)COC(=O)Cc2c(F)cccc2Cl)cc1OC | / | . | / | /
CCOC(=O)c1c(NC(=O)c2ccccc2)sc2c(O)c(CN(CC)CC)ccc12 | . | / | . | .
O=C(N/N=C/C(Br)=C/c1ccccc1)c1cc(-c2ccco2)[nH]n1 | / | . | / | /
Cc1ccc(C(=O)C[n+]2cc(Br)cc(Br)c2)cc1[N+](=O)[O-] | / | . | / | /
Cc1nc2ccccc2c(=O)n1/N=C/c1cccnc1 | . | . | . | /
O=c1[nH]c2cccnc2n1Cc1ccccc1 | 35 | . | . | .
O=C(COc1ccccc1-c1ccccc1)N/N=C/c1cccc2ccccc12 | . | . | 69 | .
C=CCOc1ccc(C(=O)CC)cc1OC | / | . | / | /
CCOc1ccc(NC(=O)Cc2ccccc2)c([N+](=O)[O-])c1 | / | . | / | /
CCOC(=O)Cc1c(C)nc2c(-c3ccccc3)c(C)[nH]n2c1=O | . | . | . | .
COCCN(CC(=O)NC1CCCCC1)C(=O)/C=C/C(=O)c1ccc(OC)cc1O | / | 89 | / | /
CCOc1cc(/C=C2\C(=O)N(c3ccc(C(N)=O)cc3)N=C2C)ccc1OC(=O)c1cccs1 | . | . | . | .
COc1ccc(/C=N/NC(=O)COc2ccccc2-c2ccccc2)cc1 | . | . | . | .
